Source: publication PMC4336329 (PLoS ONE, 2015)
Among all 310,000 compounds or so, about 14,000 (4.5%) showed an effect of 50% or more. Effects have a minus sign here. Shown is part of a subset that was picked to be rich in strong results.

Target: human ether-à-go-go-related gene (hERG) potassium channel (human, UniProt Q12809)
Assay: primary screen, population patch clamp on CHO cells stably expressing hERG; higher = less effect of the substance
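Note: peak tail current of the secondary pulse compared with the same well before compound.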

Chain of human ether-à-go-go-related gene (hERG) potassium channel (Q12809 whole entry, looked up): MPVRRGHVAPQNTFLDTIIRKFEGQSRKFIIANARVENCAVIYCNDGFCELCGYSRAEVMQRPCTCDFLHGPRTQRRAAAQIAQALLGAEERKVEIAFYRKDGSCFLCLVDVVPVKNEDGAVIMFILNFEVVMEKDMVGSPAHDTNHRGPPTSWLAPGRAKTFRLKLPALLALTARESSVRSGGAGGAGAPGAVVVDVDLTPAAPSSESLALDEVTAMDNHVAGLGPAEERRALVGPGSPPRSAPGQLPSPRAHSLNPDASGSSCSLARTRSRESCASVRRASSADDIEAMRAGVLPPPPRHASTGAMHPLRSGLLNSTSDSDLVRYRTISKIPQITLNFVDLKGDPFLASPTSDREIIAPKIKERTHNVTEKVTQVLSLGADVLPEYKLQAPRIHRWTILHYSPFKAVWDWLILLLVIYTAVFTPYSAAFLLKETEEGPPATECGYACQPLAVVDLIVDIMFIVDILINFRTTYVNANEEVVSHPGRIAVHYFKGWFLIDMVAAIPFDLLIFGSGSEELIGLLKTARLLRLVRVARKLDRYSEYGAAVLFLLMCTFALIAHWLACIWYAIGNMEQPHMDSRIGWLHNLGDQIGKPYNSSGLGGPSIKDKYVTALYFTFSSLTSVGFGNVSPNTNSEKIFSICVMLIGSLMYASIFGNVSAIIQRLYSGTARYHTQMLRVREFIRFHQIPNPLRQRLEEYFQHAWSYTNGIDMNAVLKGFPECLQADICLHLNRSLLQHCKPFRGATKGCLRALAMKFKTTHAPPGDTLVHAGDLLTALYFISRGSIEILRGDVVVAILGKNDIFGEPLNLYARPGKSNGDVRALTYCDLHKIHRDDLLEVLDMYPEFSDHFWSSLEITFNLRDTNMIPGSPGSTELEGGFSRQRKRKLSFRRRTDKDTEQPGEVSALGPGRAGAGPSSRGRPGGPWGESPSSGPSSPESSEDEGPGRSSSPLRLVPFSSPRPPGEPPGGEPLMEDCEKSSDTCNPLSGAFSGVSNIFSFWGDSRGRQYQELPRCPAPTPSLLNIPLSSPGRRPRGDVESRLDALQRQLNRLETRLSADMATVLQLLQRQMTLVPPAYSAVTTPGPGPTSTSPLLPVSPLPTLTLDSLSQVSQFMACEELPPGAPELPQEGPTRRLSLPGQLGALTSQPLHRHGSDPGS

Structure (SMILES) | hERG current change (%, negative = inhibition) at 10uM [%]
O=C(COC(=O)/C=C/c1ccc(F)cc1)NCc1cccs1 | 8.26
CCOC(=O)C1(Cc2ccccc2)CCCN(Cc2ccccn2)C1 (centres unmarked) | -20.7
COc1cccc2sc(=NC(=O)CCS(=O)(=O)c3ccc(C)cc3)n(C)c12 | 8.32
Cc1ccccc1OCC(=O)Nc1cccc(S(=O)(=O)NC2=NCCCCC2)c1 | -7.89
CCCc1c(O)nc(SCc2ccccc2)[nH]c1=O | 0.68
Fc1ccc(CN2CCN(c3ccc(Cl)cc3)CC2)cc1 | -13.6
COc1ccc(S(=O)(=O)N2CCCC(C(=O)NCC3CCCO3)C2)cc1OC (centres unmarked) | 11
CN(C)C(=O)c1cc(C(=O)c2ccc(F)cc2F)c[nH]1 | 14.6
CCOc1ccc(CC(=O)N2CCN=C2SCc2ccc([N+](=O)[O-])cc2)cc1 | 5.05
Cc1ccccc1CN1C[C@@H]2C[C@@H](c3cn[nH]c3-c3ccccc3)N3CCC[C@@]23C1=O | -5.95
CCN1C(=O)[C@H]2[C@@H](c3ccc(SC4CCCCC4)c(OC)c3)N3CCCC[C@@]3(C(=O)OC)[C@H]2C1=O.O=C(O)C(F)(F)F | 13
COCCCNC(=O)c1cc2cc3cc(OC)ccc3nc2o1 | -12.9
Brc1ccc(OCc2ccccc2)c(CNCc2ccncc2)c1.Cl | -19.9
COc1ccc(-n2cc(-c3ccccc3)c3c(NCCOCCO)ncnc32)cc1 | -42.9
COc1ccccc1CN1CCCCC1C(=O)O (centres unmarked) | 9.48
Cc1cc(C)c2nc(N3CCCN(C(=O)c4cnccn4)CC3)c(C#N)cc2c1 | -38.5
COc1ccccc1CNC(=O)C1COc2ccccc2O1 (centres unmarked) | -15.1
Cc1ccc(N/C(N)=N/c2nc(C(F)(F)F)cc(C(F)(F)F)n2)cc1 | 18.9
Cc1ccccc1Nc1nc(N)nc(CSc2ccc(F)cc2)n1 | -50.4
Cc1ccc(-n2c(SCC(=O)NCc3ccco3)nnc2-c2cccnc2)cc1 | -60.8
CCC1CCCCN1C(=O)c1cc2c(=O)n3cccc(C)c3nc2s1 (centres unmarked) | 4.01
Cc1cc(C)c2c(SC(C)C)nc(N)nc2n1 | -4.12

Structure (SMILES) | hERG current change (%, negative = inhibition) at 10uM [%]
CC(=O)N1CCc2cc(S(=O)(=O)NC(CC(C)C)C(=O)N3CCn4c3nc3ccccc34)ccc21 (centres unmarked) | -60
COc1ccc(C=Nc2cccc3ncccc23)cc1 | 4.44
O=[N+]([O-])c1ccc(Cl)c(/C=N/N2CCN(Cc3ccc(Cl)cc3)CC2)c1 | 4.9
Cc1ccccc1NC(=O)c1ccc(N/N=C/c2ccccc2O)c([N+](=O)[O-])c1 | 9.72
CSc1cccc(NC(=O)C2CCN(S(=O)(=O)c3ccc4c(c3)NC(=O)CO4)CC2)c1 | 12.3
CC1(C)CC(N2CCN(c3ccccc3)CC2)=CC(=[N+]2CCCC2)C1.[I-] | -15.3
CCN(CC)c1ccc(NC(=O)CN2CCN(CC(=O)Nc3ccc(OC)cc3)CC2)cc1 | -74.9
C=CCn1c(SCC(=O)N2CCN(c3ccc(F)cc3)CC2)nnc1-c1cccs1 | -68.9
CCOc1cc(/C=N/NC(=O)N/N=C/c2ccc(O)c(OCC)c2)ccc1O | -10.1
COc1cccc(CN(C)Cc2nc3cc(C(F)(F)F)ccc3c(=O)[nH]2)c1 | -3.19
Cc1cc(C)c(C)c(S(=O)(=O)N2CCN(CC(=O)Nc3ccc([N+](=O)[O-])cc3)CC2)c1C | 15.4
COc1ccc(CN(C)Cc2c(O)ccc3ccccc23)cc1 | -24.7
Cc1ccc(OCC(=O)Nc2ccccc2F)cc1C | 23.6
O=C(Nc1ccc2c(c1)CCC2)c1ccccc1 | 9.66
Cc1nnc(N2CCC(C(=O)NC3CCC(C)CC3)CC2)c2nn(-c3ccc(Cl)cc3)c(C)c12 (centres unmarked) | 18.8
CCN(CC(=O)Nc1cc(C)on1)CC(=O)Nc1ccccc1C(F)(F)F | 13.7
Cc1ccc(-n2ncc(C(=O)Nc3cc(Cl)ccc3C)c2C2CCNCC2)cc1C.Cl | -35.1
Cc1sc(NC(=O)c2cc(-c3ccc(Cl)cc3)nc3ccccc23)c(C(N)=O)c1C | 5.31
CCN(CC)CCCNC(=O)c1cc2c(Cl)nc3ccccc3c2s1 | -47.1
CNC(=O)COc1ccc(S(=O)(=O)Nc2ccccc2)cc1 | 14.4
CCOc1ccc(C2c3[nH]c4ccccc4c3C[C@H]3C(=O)N(C4CCN(Cc5ccccc5)CC4)CC(=O)N23)cc1OC (some centres unmarked) | -5.25
Cc1nc2sc(C(c3ccc(Cl)cc3)N3CCN(C(=O)c4ccco4)CC3)c(O)n2n1 (centres unmarked) | -60.1

Structure (SMILES) | hERG current change (%, negative = inhibition) at 10uM [%]
COc1ccc(C2C(C#N)=C(N)Nc3onc(C(C)(C)C)c32)c(OC)c1 (centres unmarked) | 3.15
CCOC(=O)C1CCN(C(=O)c2cc3c(=O)n4cccc(C)c4nc3s2)CC1 | -15.5
O=C(CCSCCC(=O)NCc1ccco1)NCc1ccco1 | 6.38
Cc1ccc(C)n1-c1ncc(Br)cn1 | 6.58
COc1ccc(-n2cc(CNC3CCC(O)CC3)c(-c3cccc(F)c3)n2)cc1 (centres unmarked) | -45.3
O=S(=O)(CCSc1ccc(C(F)(F)F)cn1)c1ccc(Cl)cc1 | 13
Cc1cc(-n2cccn2)ccc1CN1CCN(CC(C)C)C(CCO)C1 (centres unmarked) | -45.5
O=C(CN1CCN(C/C=C/c2ccccc2)CC1)Nc1ccc(F)cc1F | -78.1
O=C(NN1CC(C(=O)OCc2ccccc2F)CC1=O)c1ccccc1 (centres unmarked) | -56.8
CN(C)CCN(C(=O)CN1C(=O)c2ccccc2C1=O)c1nc2cc3c(cc2s1)OCO3.Cl | -57
COc1ccccc1N(Cc1ccccc1)S(=O)(=O)c1cccc(C(=O)Nc2ccccn2)c1 | 10.5
CCOc1ccccc1CN1CCN(Cc2ccc3cccc(OC)c3n2)CC1CCO (centres unmarked) | -55.5
CCCCCNC(=O)Cc1ccc(OC)cc1 | 1.41
CC(C)n1ncc2c(C(=O)N3CCN(c4ccccc4)CC3)cc(-c3ccccc3)nc21 | 17.2
COc1ccc(NC(=O)C2CC2)cc1-n1cnnn1 | 5.86
CCn1c(SCc2ccc(Cl)cc2)nnc1-c1ccccc1 | -44.4
CCc1cc2cccc(C)c2nc1SCC(=O)NNC(=O)c1ccco1 | -0.00372
O=C1NC(=Nc2ccccc2)c2ccc([N+](=O)[O-])cc21 | 3.21
CCCNC(=O)C1CCN(S(=O)(=O)c2cccc3nonc23)CC1 | -3.97
O=C(c1ccc2nc[nH]c2c1)N1CCN(c2cccc(C(F)(F)F)c2)CC1 | -11.4
COc1cccc(-c2ccc(NC(=O)C3CCCN(Cc4ccco4)C3)cc2)c1 (centres unmarked) | 6.02
O=C(NCC(c1cccnc1)N1CCN(c2ccccc2)CC1)Oc1ccccc1 (centres unmarked) | -19.2

Structure (SMILES) | hERG current change (%, negative = inhibition) at 10uM [%]
CCOC(=O)C1(CCCc2ccccc2)CCN(Cc2nccn2CC)CC1 | -74
CCn1c(N2CCN(Cc3ccc([N+](=O)[O-])cc3)CC2)nc2ccccc21.Cl | -74.7
Cc1cccc(NC(=O)c2c(C)nc3ccccn23)c1 | -0.935
COc1ccc(-n2nc3c(c2NC(=O)c2ccc(Br)cc2)CS(=O)C3)cc1 (centres unmarked) | -50.8
COc1ccc(CCNC(=S)N2CCC(Cc3ccccc3)CC2)cc1OC | -41.1
Cn1cnnc1SC(C(=O)Nc1cc(Cl)cc(Cl)c1)c1ccccc1 (centres unmarked) | 20.9
COC(=O)C1=C(C)C(c2ccc(OC)cc2OC)NC(=O)N1 (centres unmarked) | 13.1
COc1ccc(CC(C)N2CCN(c3cccc(C(F)(F)F)c3)CC2)cc1OC (centres unmarked) | -65.9
CCCCOc1ccc(/C=C/C(=O)N(CC)CC(=O)Nc2ccc3c(c2)OCCO3)cc1OC | -28.9
COc1ccc(-c2cc(C(=O)N3CCN(c4cccc(C)c4C)CC3)c3ccccc3n2)cc1OC | 22.9
CC(NC(=O)CCc1nc2cc(S(=O)(=O)N3CCOCC3)ccc2n1C)c1ccc(S(N)(=O)=O)cc1 (centres unmarked) | -57.9
Cl.O=C(CCN1CCN(C/C=C/c2ccccc2)CC1)Nc1ccccc1Cl | -76.4
Cc1[nH]c2ccccc2c1C(C[N+](=O)[O-])c1cccc(O)c1 (centres unmarked) | 8.53
CCCNc1nc(Nc2ccc(C)cc2)nc(N2CCCC2)n1 | -30.6
Cc1cc(C)nc(/N=C(\N)Nc2ccc(S(N)(=O)=O)cc2)n1 | 14.9
COc1ccc(/C=N/NC(=S)Nc2ccccc2)cc1COc1ccc(Br)cc1 | -1.6
N#CC1(NC(=O)CN2C(=O)c3ccc([N+](=O)[O-])cc3C2=O)CCCCC1 | 4.83
Cc1ccc(C)c(-n2cc(CN3CCNC(=O)CC3)c(-c3ccccc3)n2)c1 | -43.5
COc1ccc(NC(=O)N2CCC(c3ccccc3)C2)c(OC)c1 (centres unmarked) | -1.5
CC(C)N(C1=CC(=O)OC12CCCCC2)C(C)C | -0.582
